# According to the supplement of paper PMC9492666:
# What was measured:
# [1] = system: HCC1937; test: relative cell viability, compound + RSL3, vs DMSO (fraction of DMSO control); higher = less growth inhibition; details: 72 h
# [2] = system: MDA-MB-231; test: as above; details: 72 h
# 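Also: breast cancer cell viability read out with the CCK-8 kit after co-treatment of each compound with the ferroptosis inducer RSL3.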
SMILES,relative cell viability [1],relative cell viability [2]
CN(C)C(=N)NC(=N)N [Metformin] + COC(=O)c1ccc([C@H]2c3[nH]c4ccccc4c3C[C@H](C(=O)OC)N2C(=O)CCl)cc1 [RSL3],0.335,0.542
CCCCCCCCCCCCCCOc1ccc(C(=O)O)o1 + COC(=O)c1ccc([C@H]2c3[nH]c4ccccc4c3C[C@H](C(=O)OC)N2C(=O)CCl)cc1 [RSL3],0.613,0.673
C[C@H](CCC(=O)O)[C@H]1CC[C@H]2[C@@H]3C[C@H](O)[C@@H]4C[C@H](O)CC[C@]4(C)[C@H]3CC[C@]12C [Hyodeoxycholic acid] + COC(=O)c1ccc([C@H]2c3[nH]c4ccccc4c3C[C@H](C(=O)OC)N2C(=O)CCl)cc1 [RSL3],0.829,0.611
CN(C)C(=O)Nc1cccc(-c2ccc(N(C)C)cc2)c1 [Atglistatin] + COC(=O)c1ccc([C@H]2c3[nH]c4ccccc4c3C[C@H](C(=O)OC)N2C(=O)CCl)cc1 [RSL3],0.321,0.562
CC[C@H](C)C(=O)O[C@H]1CCC=C2C=C[C@H](C)[C@H](CC[C@@H]3C[C@@H](O)CC(=O)O3)[C@H]21 [Mevastatin] + COC(=O)c1ccc([C@H]2c3[nH]c4ccccc4c3C[C@H](C(=O)OC)N2C(=O)CCl)cc1 [RSL3],0.707,0.369
O=c1cc(-c2ccc(O)c(-c3c(O)cc(O)c4c(=O)cc(-c5ccc(O)cc5)oc34)c2)oc2cc(O)cc(O)c12 [Amentoflavone] + COC(=O)c1ccc([C@H]2c3[nH]c4ccccc4c3C[C@H](C(=O)OC)N2C(=O)CCl)cc1 [RSL3],0.318,0.496
